# HCMV antiviral: qHTS Assay for inhibitors of the human cytomegalovirus (HCMV); HFF cells, HCMV-luciferase reporter, 72 h; hits give low values; activity change, negative = inhibition, % at 57.5 µM; hit rate 4.5% among 410,000; in the data active means activity change below about -60%; inconclusive means no clear call, values can overlap the other calls; inactive means above about -39%; further: on the % scale 0 is the no-effect control and ±100 the full control effect
#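 Luciferase read-out from HCMV-luciferase-infected HFFs (MOI 1 PFU/cell) 72 h post infection at 37C; compounds added after 16 h cell attachment; activity normalized between buffer-only basal and Salinomycin (10uM) inhibitor controls.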
# HCV inhibitor: qHTS Assay for Inhibitors of Hepatitis C Virus (HCV). Huh7.5.1 HCVcc-Cre infection, luciferase reporter, 44 h. Potency, µM (highest dose often 41.8 µM), for inactives: at the highest dose activity change, negative = inhibition, hits mostly inhibitors. hit rate 3.4% among 340,000; active means well fitted inhibition curve with a large enough effect; inconclusive means small, poorly fitted or top-dose-only effect, or another doubt; inactive means no such curve, though single readings can be large or run the other way; further: potency means the concentration at half of the fitted maximal effect; on the % scale 0 is the no-effect control and ±100 the full control effect
#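 After 44 h co-culture of compound, cells and HCVcc-Cre (~0.5 moi), substrate is added for 15 min at room temperature and luciferase measured over 15 sec. Cells were seeded at 1,000/well and pre-cultured 4 h.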
# Marburg entry inh: qHTS for inhibitors of binding or entry into cells for Marburg Virus. Marburg virus pseudotyped entry inhibition, cell reporter. Potency, µM (top dose mostly 37.8 µM), inactives show top-dose activity change, negative = inhibition, usual class: inhibitors. hit rate 1.8% among 300,000; calls by dose curve; tested in HEK293 cells; further: potency means the concentration at half of the fitted maximal effect; on the % scale 0 is the no-effect control and ±100 the full control effect
# SARS PLpro yeast: qHTS of Yeast-based Assay for SARS-CoV PLP. S. cerevisiae expressing SARS-CoV PLpro, growth rescue. Potency, µM (series often up to 32.9 µM), without a hit: at the top dose activity, positive = growth rescue, usual class: activators. hit rate 0.19% among 330,000. AID 485353, 2010; calls by dose curve; further: potency means the concentration at half of the fitted maximal effect; 0% is about no effect; nearly all actives have a fitted effect of over 55% in size
# FMDV inh: High Throughput Screening for Foot and Mouth Disease Virus Antivirals; FMDV antiviral cell-based qHTS; hit rate 1.2% among 410,000; Potency, µM (series often up to 57.9 µM), for the others: top-dose activity change, negative = inhibition, actives largely listed as inhibitors; calls by dose curve; tested in HEK293T cells; further: read-out not given here; potency means the concentration at half of the fitted maximal effect; on the % scale 0 is the no-effect control and ±100 the full control effect; nearly all actives have a fitted effect of over 45% in size
# LASV entry inh: qHTS for Inhibitors of binding or entry into cells for Lassa Virus | hit rate 1.2% among 300,000 | Potency, µM (highest dose often 37.9 µM), for inactives: top-dose activity change, negative = inhibition, hits mostly inhibitors | Lassa virus pseudotype entry inhibition, cell reporter; calls by dose curve; tested in HEK293 cells; further: potency means the concentration at half of the fitted maximal effect; on the % scale 0 is the no-effect control and ±100 the full control effect; nearly all actives have a fitted effect of over 50% in size
# The depositor's hits bear a star; ? = inconclusive; / = no result shown; ! = not active in a repeat; [ ] = dose if it differs, or a comment. Only some compounds are listed: those with a hit (about 8% of all), similar ones and a draw of the others.
SMILES,HCMV antiviral,HCV inhibitor,Marburg entry inh,SARS PLpro yeast,FMDV inh,LASV entry inh
Cc1cccc(-c2nc(S(=O)(=O)c3ccccc3)c(N3CCN(c4ccccc4)CC3)o2)c1,-7,/,0%[46.1 µM],/,-14%,2%[46.1 µM]
C[C@@H]1O[C@@H](O[C@@H]2C=C3CC[C@@H]4C(CC[C@]5(C)[C@@H](c6ccc(=O)oc6)CC[C@]45O)[C@@]3(C)CC2)[C@H](O)[C@H](O)[C@H]1O (some centres undefined),-97*,0.56µM*,/,3%,?,/
Cc1cc(C(=O)CSc2nc3ccccc3[nH]2)c(C)n1CC1CCCO1 (centres undefined),-99*,1.4µM*,?,-2%,11µM*,7.9µM*
CN(c1ccccc1)S(=O)(=O)c1ccc(Cl)c(C(=O)NC2=NCCS2)c1,-101*,?,/,2%,-21%,/
Cc1c(C(=O)NCc2ccc3c(c2)OCCO3)sc(=O)n1Cc1ccc(S(=O)(=O)N(C)C)cc1,-37,/,/,/,14µM*,/
O=c1[nH]n(-c2ccc(F)cc2)c2ncccc12,-7,16%,6%,-12%,1%,5%
CC1CN(Cc2cccn2-c2ncccn2)Cc2cc(Cl)ccc2O1 (centres undefined),/,/,/,/,-14%,/
O=C(CSc1nccn1-c1cccc(Cl)c1)Nc1ccc2c(c1)OCO2,-38,/,/,/,6%,13%[46.1 µM]
CN(C)CCNC(=O)c1ccc2c(c1)NC(=O)c1ccccc1S2,-11,8.9µM*,/,0%,-12%,/
Cc1cccc(C(=O)N2CCOc3ccc(CN(C)Cc4cc(C5CC5)n[nH]4)cc3C2)n1,/,/,/,/,-8%,/
Cc1ccc(S(=O)(=O)c2c(C)nn(C(C)(C)C)c2OC(=O)c2ccco2)cc1,33,-4%,?,-13%,13µM*,11µM*
N#CC12COC3(CCCCC3C1(C#N)C#N)OC2=N (centres undefined),16,-11%,?,0%,28µM*,1%
Nc1ccn(CC(=O)NCc2ccccc2)c(=O)n1,23,21%,/,2%,-4%,/
O=C(c1cccc(S(=O)(=O)N2CCCC2)c1)c1cccc(S(=O)(=O)N2CCCC2)c1,-74*,?,?,-6%,?,?
CCCCCCc1cc2cc(C(=O)Nc3cccc(OC)c3)c(=O)oc2cc1O,-88*,?,?,3%,?,?
COCCn1c(=O)c(-c2ccc(Cl)cc2)nc2cnc(N3CCNCC3)nc21,/,/,/,/,-9%,/
Cc1ccc(C(=O)Nc2ccc(N3CCN(C(=O)c4ccco4)CC3)cc2)cc1,43,-3%,1%[46.1 µM],-1%,-13%,6%
O=C(N/N=C/c1ccccn1)c1cc(-c2ccccc2)nc2ccccc12,10,11%,/,-4%,-41%,/
OCCC1CN(CC(c2ccccc2)c2ccccc2)CCN1C1CCCC1 (centres undefined),-32,?,13µM*,0%,-17%,?
CC(=O)OC1C(O)C(C)OC(OC2C(OC(=O)C3CCC4C(C3)OC3(CC(OC(=O)/C=C/c5ccccc5)C(C)CO3)C43CO3)OC(C)C(O)C2OC(C)=O)C1O (centres undefined),-98*,?,?,/,?,?
COc1ccc(C(=O)Nc2ccc(NC(=O)c3cnccn3)cn2)cc1,13,13µM*,9%,6%,/,-20%
CCOc1ccc(Br)cc1CC(=O)O,37,22%,11%,/,-17%,2%
COc1ccc(C(C)NC(=S)NCc2ccc(F)cc2)cc1OC (centres undefined),-1,-14%,1%,-8%,7%,17%
COC1C(C)OC(OC2CC(C)(O)Cc3cc4c(c(O)c32)C(=O)c2c(O)cc3c(c2C4=O)OC2OC3(C)C(O)C(N(C)C)C2O)C(OC)C1(C)OC (centres undefined),-98*,4µM*,?,/,-9%,?
Cc1ccn2cc(CNC(=O)c3cccc(C(F)(F)F)c3)nc2c1,-10,/,2%[46.1 µM],/,6%,-5%[46.1 µM]
SMILES,HCMV antiviral,HCV inhibitor,Marburg entry inh,SARS PLpro yeast,FMDV inh,LASV entry inh
Cc1cc(C(C)(C)C)ccc1OCCCCN1CCCC1,-30,22µM*,?,-5%,-1%,?
Cc1ccc(S(=O)(=O)NCC(=O)N/N=C/c2ccc(Cl)cc2Cl)cc1,-32,5%,-19%,-2%,-15%,5%
C#CCN1C(=O)CC[C@@]23C1=NC(C(=O)OC)=C(C(=O)OC)[C@@H]2N(CC=C(C)C)c1ccccc13,/,/,15%[14.2 µM],/,/,?
Cc1ccccc1NS(=O)(=O)c1ccc2[nH]cc(C(=O)NC3CCCCC3)c(=O)c2c1,36,/,/,-5%,-8%,?
N#Cc1ccccc1S(=O)(=O)N1CCC(Oc2ccc(-n3cnnn3)cc2)CC1,-27,/,?,/,?,?
Cc1nn(-c2ccccc2)c(C)c1NC(=O)COC(=O)c1cc([N+](=O)[O-])ccc1NCCO,-21,22µM*,?,4%,-26%,?
O=C(c1cc(-c2ccccc2)nc2ccccc12)N1CCCC1,11,-7%,?,-3%,-3%,15%[46.1 µM]
CCOC(=O)C1=C(CS(=O)(=O)c2ccc(C(C)(C)C)cc2)NC(=O)NC1c1cccc(OC)c1 (centres undefined),-5,/,?,/,?,?
CCc1ccc(Cn2c(CNS(=O)(=O)c3ccc(Cl)s3)nc3cccnc32)cc1,-30,/,/,/,72%,10%[46.1 µM]
CCOc1cc(NC(=O)C2CC2)c(OCC)cc1NC(=O)c1ccccc1OCC,-9,?,10µM*,-1%,-29%,?
CCS(=O)(=O)N1CCc2cc(C(=O)Nc3ccc(OC)cc3OC)ccc21,-4,/,?,/,-28%,7%[46.1 µM]
Cc1nc2cc(-c3cccc(Cl)c3)nn2c(N2CCN(C(=O)c3ccco3)CC2)c1C,/,/,0%,-3%,/,/
COc1ccc2[nH]c(=O)c(C(c3nnnn3C3CCCC3)N(C)C3CCCCC3)cc2c1 (centres undefined),-20,-12%,5.2µM*,-1%,33%,2%
CCN(CC)CCN1C(=O)c2ccccc2NC1c1ccc(F)cc1 (centres undefined),20,-18%,9%,6%,12%,10%
CCOC(=O)N1CCC(n2c(=S)[nH]c3cc(OCC)c(OCC)cc3c2=O)CC1,-77*,-29%,?,4%,-9%,-12%
COc1ccccc1NC(=O)COC(=O)Cc1c[nH]c2ccccc12,170,?,-2%,-3%,-25%,11µM*
C1CCC(C(CC2CCCCN2)C2CCCCC2)CC1 (centres undefined),-99*!,?,?,-5%,-25%,18µM*
CCCCOCC1CN(CCCC)S(=O)(=O)c2c(cccc2Sc2ccc(SC)cc2)O1 (centres undefined),22,/,/,/,/,/
COc1cc(CNC(C)c2ccccc2)cc(Br)c1OCc1ccccc1 (centres undefined),-31,?,7.9µM*,-3%,0%,?
COc1ccc(C(=O)N2c3ccccc3C(C)(c3ccc(Cl)cc3)CC2(C)C)cc1 (centres undefined),-93*,/,/,/,-7%,-21%[46.1 µM]

# From PubChem BioAssay
